# Assays:
# Experiment in all cases: yeast three-hybrid, YBZ-1, SC-Leu-His + 0.5 mM 3-AT, 4 days
# Details in all cases: tags: N-Gal4 AD-HA kept; label: inside an RPR1-promoter hybrid RNA with tandem MS2 sites; ssRNA
# [1] = biological target: PUM1 PUF domain R5-QIR (Homo sapiens, UniProt Q14671 828-1176, C1007Q;R1008I;Q1011R)
# Method in brief: (§1)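 Sequencing with Illumina followed PCR amplification of the repeat regions from transformants grown four days on SC-Leu (input) or SC-Leu-His + 0.5 mM 3-AT (selection). The transformants were strain YBZ-1 with a LexA–MS2 coat fusion and a HIS3 reporter, carrying Pumilio-1 PUF domain libraries and matching RNA elements. The interaction score is the log change in variant frequency from input to selection, computed in log2 with a pseudocount of 1 for absent variants.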
# [2] = biological target: PUM1 PUF domain R5-RTL (Homo sapiens, UniProt Q14671 828-1176, C1007R;R1008T;Q1011L)
# Chain of PUM1 PUF domain R5-RTL (Q14671 828-1176 C1007R/R1008T/Q1011L): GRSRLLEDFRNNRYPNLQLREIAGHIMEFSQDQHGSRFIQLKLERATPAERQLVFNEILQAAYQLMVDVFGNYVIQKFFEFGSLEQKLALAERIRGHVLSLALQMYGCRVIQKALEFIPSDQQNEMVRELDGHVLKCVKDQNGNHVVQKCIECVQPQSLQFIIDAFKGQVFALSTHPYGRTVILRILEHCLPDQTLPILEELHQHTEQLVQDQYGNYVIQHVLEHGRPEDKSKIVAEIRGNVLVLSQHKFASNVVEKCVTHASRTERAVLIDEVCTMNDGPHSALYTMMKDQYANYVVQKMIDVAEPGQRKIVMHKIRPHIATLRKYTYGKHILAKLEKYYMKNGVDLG
# Method in brief: as §1
# [3] = biological target: PUM1 PUF domain R5-KSK (Homo sapiens, UniProt Q14671 828-1176, C1007K;R1008S;Q1011K)
# Method in brief: as §1
# [4] = biological target: PUM1 PUF domain R7-QND (Homo sapiens, UniProt Q14671 828-1176, S1079Q;E1083D)
# Chain of PUM1 PUF domain R7-QND (Q14671 828-1176 S1079Q/E1083D): as the sequence (Q14671 828-1176 C1007R/R1008T/Q1011L) above, with R180C, T181R, L184Q, S252Q, E256D counted along it
# Method in brief: as §1
# [5] = biological target: PUM1 PUF domain R8-PFV (Homo sapiens, UniProt Q14671 828-1176, N1122P;Y1123F;Q1126V)
# Chain of PUM1 PUF domain R8-PFV (Q14671 828-1176 N1122P/Y1123F/Q1126V): as the sequence (Q14671 828-1176 C1007R/R1008T/Q1011L) above, with R180C, T181R, L184Q, N295P, Y296F, Q299V counted along it
# Method in brief: as §1
# [6] = biological target: PUM1 PUF domain R3-GRG (Homo sapiens, UniProt Q14671 828-1176, C935G;Q939G)
# Method in brief: as §1
# [7] = biological target: PUM1 PUF domain R3-LFL (Homo sapiens, UniProt Q14671 828-1176, C935L;R936F;Q939L)
# Method in brief: as §1
# [8] = biological target: PUM1 PUF domain R3-RIR (Homo sapiens, UniProt Q14671 828-1176, C935R;R936I;Q939R)
# Chain of PUM1 PUF domain R3-RIR (Q14671 828-1176 C935R/R936I/Q939R): as the sequence (Q14671 828-1176 C1007R/R1008T/Q1011L) above, with C108R, R109I, Q112R, R180C, T181R, L184Q counted along it
# Method in brief: as §1
# [9] = biological target: PUM1 PUF domain R1-TFR (Homo sapiens, UniProt Q14671 828-1176, S863T;R864F;Q867R)
# Chain of PUM1 PUF domain R1-TFR (Q14671 828-1176 S863T/R864F/Q867R): as the sequence (Q14671 828-1176 C1007R/R1008T/Q1011L) above, with S36T, R37F, Q40R, R180C, T181R, L184Q counted along it
# Method in brief: as §1
# [10] = biological target: PUM1 PUF domain R1-CIR (Homo sapiens, UniProt Q14671 828-1176, S863C;R864I;Q867R)
# Chain of PUM1 PUF domain R1-CIR (Q14671 828-1176 S863C/R864I/Q867R): as the sequence (Q14671 828-1176 C1007R/R1008T/Q1011L) above, with S36C, R37I, Q40R, R180C, T181R, L184Q counted along it
# Method in brief: as §1
# [11] = biological target: PUM1 PUF domain R1-KRQ (Homo sapiens, UniProt Q14671 828-1176, S863K)
# Chain of PUM1 PUF domain R1-KRQ (Q14671 828-1176 S863K): as the sequence (Q14671 828-1176 C1007R/R1008T/Q1011L) above, with S36K, R180C, T181R, L184Q counted along it
# Method in brief: as §1
# [12] = biological target: PUM1 PUF domain R8-KKA (Homo sapiens, UniProt Q14671 828-1176, N1122K;Y1123K;Q1126A)
# Method in brief: as §1
# [13] = biological target: PUM1 PUF domain R7-GRV (Homo sapiens, UniProt Q14671 828-1176, S1079G;N1080R;E1083V)
# Chain of PUM1 PUF domain R7-GRV (Q14671 828-1176 S1079G/N1080R/E1083V): as the sequence (Q14671 828-1176 C1007R/R1008T/Q1011L) above, with R180C, T181R, L184Q, S252G, N253R, E256V counted along it
# Method in brief: as §1
# [14] = biological target: PUM1 PUF domain R7-KFR (Homo sapiens, UniProt Q14671 828-1176, S1079K;N1080F;E1083R)
# Method in brief: as §1
# [15] = biological target: PUM1 PUF domain R1-KNR (Homo sapiens, UniProt Q14671 828-1176, S863K;R864N;Q867R)
# Method in brief: as §1
# [16] = biological target: T1, PUM1 PUF domain R6-TWA (Homo sapiens, UniProt Q14671 828-1176, N1043T;Y1044W;Q1047A)
# T1 sequence: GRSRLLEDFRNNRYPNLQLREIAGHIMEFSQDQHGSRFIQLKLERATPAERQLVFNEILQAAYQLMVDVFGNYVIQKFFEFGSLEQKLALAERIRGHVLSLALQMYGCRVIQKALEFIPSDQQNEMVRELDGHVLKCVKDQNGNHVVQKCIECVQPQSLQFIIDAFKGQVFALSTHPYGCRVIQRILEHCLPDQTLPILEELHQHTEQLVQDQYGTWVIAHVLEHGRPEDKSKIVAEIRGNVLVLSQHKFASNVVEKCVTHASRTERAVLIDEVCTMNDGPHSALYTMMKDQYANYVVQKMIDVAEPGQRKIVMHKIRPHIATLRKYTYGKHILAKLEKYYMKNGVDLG
# Method in brief: as §1
# Chain of PUM1 PUF domain R5-QIR (Q14671 828-1176 C1007Q/R1008I/Q1011R): as the sequence (Q14671 828-1176 C1007R/R1008T/Q1011L) above, with R180Q, T181I, L184R counted along it
sequence,measurement,setting,value
GGCUAGAACUAGUGGAUCCCCCGGCGCCCGGCGGCUCGAGCCCGGGUAAGUGUCAAUAGUCUGCAUGCCGCCGGGCGCCAUGCCUGCAGGUCGACUCUAGAAAACAUG,binding signal,[1],3.55 log2 enrichment (interaction score)
same,binding signal,[2],2.38 log2 enrichment (interaction score)
same,binding signal,[3],3.19 log2 enrichment (interaction score)
GGCUAGAACUAGUGGAUCCCCCGGCGCCCGGCGGCUCGAGCCCGGGUAAGUGUUAAUAGUCUGCAUGCCGCCGGGCGCCAUGCCUGCAGGUCGACUCUAGAAAACAUG,binding signal,[1],1.95 log2 enrichment (interaction score)
GGCUAGAACUAGUGGAUCCCCCGGCGCCCGGCGGCUCGAGCCCGGGUAAGUGUAAAUAGUCUGCAUGCCGCCGGGCGCCAUGCCUGCAGGUCGACUCUAGAAAACAUG,binding signal,[4],3.96 log2 enrichment (interaction score)
same,binding signal,[5],1.89 log2 enrichment (interaction score)
same,binding signal,[6],2.99 log2 enrichment (interaction score)
same,binding signal,[7],1.59 log2 enrichment (interaction score)
GGCUAGAACUAGUGGAUCCCCCGGCGCCCGGCGGCUCGAGCCCGGGUAAGUGUAAUUAGUCUGCAUGCCGCCGGGCGCCAUGCCUGCAGGUCGACUCUAGAAAACAUG,binding signal,[8],4.33 log2 enrichment (interaction score)
GGCUAGAACUAGUGGAUCCCCCGGCGCCCGGCGGCUCGAGCCCGGGUAAGUGUAAGUAGUCUGCAUGCCGCCGGGCGCCAUGCCUGCAGGUCGACUCUAGAAAACAUG,binding signal,[8],5.02 log2 enrichment (interaction score)
same,binding signal,[6],0.98 log2 enrichment (interaction score)
same,binding signal,[7],4.75 log2 enrichment (interaction score)
GGCUAGAACUAGUGGAUCCCCCGGCGCCCGGCGGCUCGAGCCCGGGUAAGUGUAAAUCGUCUGCAUGCCGCCGGGCGCCAUGCCUGCAGGUCGACUCUAGAAAACAUG,binding signal,[9],6.07 log2 enrichment (interaction score)
same,binding signal,[10],4.43 log2 enrichment (interaction score)
same,binding signal,[11],5.97 log2 enrichment (interaction score)
GGCUAGAACUAGUGGAUCCCCCGGCGCCCGGCGGCUCGAGCCCGGGUAAGCGUAAAUAGUCUGCAUGCCGCCGGGCGCCAUGCCUGCAGGUCGACUCUAGAAAACAUG,binding signal,[5],2.24 log2 enrichment (interaction score)
same,binding signal,[12],2.4 log2 enrichment (interaction score)
GGCUAGAACUAGUGGAUCCCCCGGCGCCCGGCGGCUCGAGCCCGGGUAAGUUUAAAUAGUCUGCAUGCCGCCGGGCGCCAUGCCUGCAGGUCGACUCUAGAAAACAUG,binding signal,[13],2.62 log2 enrichment (interaction score)
same,binding signal,[14],6.28 log2 enrichment (interaction score)
GGCUAGAACUAGUGGAUCCCCCGGCGCCCGGCGGCUCGAGCCCGGGUAAGUGUAAAUUGUCUGCAUGCCGCCGGGCGCCAUGCCUGCAGGUCGACUCUAGAAAACAUG,binding signal,[10],0.87 log2 enrichment (interaction score)
same,binding signal,[15],6.76 log2 enrichment (interaction score)
GGCUAGAACUAGUGGAUCCCCCGGCGCCCGGCGGCUCGAGCCCGGGUAAGUGUAAAUGGUCUGCAUGCCGCCGGGCGCCAUGCCUGCAGGUCGACUCUAGAAAACAUG,binding signal,[15],3.86 log2 enrichment (interaction score)
GGCUAGAACUAGUGGAUCCCCCGGCGCCCGGCGGCUCGAGCCCGGGUAAGUGAAAAUAGUCUGCAUGCCGCCGGGCGCCAUGCCUGCAGGUCGACUCUAGAAAACAUG,binding signal,[16],4.52 log2 enrichment (interaction score)
GGCUAGAACUAGUGGAUCCCCCGGCGCCCGGCGGCUCGAGCCCGGGUAAGUCUAAAUAGUCUGCAUGCCGCCGGGCGCCAUGCCUGCAGGUCGACUCUAGAAAACAUG,binding signal,[14],5.33 log2 enrichment (interaction score)
